The whole screen tested about 5,500 compounds, of which about 2,000 (36%) were called active. About 18% were inconclusive and are not listed. Rule as the data show it: active = normalized growth mostly below about 0.91 (no sharp cut-off); inconclusive = no clear call, values can overlap the other calls; inactive = mostly above about 0.92. The list shows a part of the results.
Experiment: chemical genetic growth profiling, strain panel (AID 1159580);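 also: tested at 20 µM; growth read once vehicle control cultures reached saturation at 30 °C; 1 = growth at the plate median or of vehicle wells; lower values mean less growth of the strain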
Conditions: S. cerevisiae deletion strains, growth OD

Measured: normalized growth

CNC(=O)[C@H]1O[C@@H](n2cnc3c(NCc4ccc(I)cc4)nc(Cl)nc32)[C@H](O)[C@@H]1O
inactive: locus YAL013W, strain DEP1, stronger effect = lower value 0.986 | locus YAL040C, strain CLN3, stronger effect = lower value 0.939 | locus YCL061C, strain MRC1 (second series), stronger effect = lower value 0.996 | locus YDR150W, strain NUM1, stronger effect = lower value 1 | locus YDR363W, strain ESC2, stronger effect = lower value 0.944 | locus YER002W, strain NOP16, stronger effect = lower value 0.97 | locus YGR078C, strain PAC10, stronger effect = lower value 0.99 | locus YJR075W, strain HOC1, stronger effect = lower value 0.999 | locus YMR263W, strain SAP30, stronger effect = lower value 0.995 | locus YMR307W, strain GAS1, stronger effect = lower value 1 | locus YNL128W, strain TEP1, stronger effect = lower value 0.981 | locus YNL175C, strain NOP13, stronger effect = lower value 0.962 | locus YNL197C, strain WHI3, stronger effect = lower value 0.98 | locus YNL224C, strain SQS1, stronger effect = lower value 0.997 | locus YNL322C, strain KRE1, stronger effect = lower value 0.972 | locus YOR083W, strain WHI5 (second series), stronger effect = lower value 0.918 | locus YPL055C, strain LGE1, stronger effect = lower value 0.937
